This is an account of results in ChEMBL document CHEMBL1961873, “Compounds: GSK PKIS; Assays: Nanosyn kinase panel” (2012).

In assay [1] the target is High affinity nerve growth factor receptor (Homo sapiens) (UniProt P04629). Conditions: at 1 µM.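 Further: each value is the mean percent inhibition of TRKA.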
Assay [2] has as its target BDNF/NT-3 growth factors receptor (Homo sapiens) (UniProt Q16620). Conditions: at 0.1 µM.
For assay [3] the target is unchanged. Conditions: at 1 µM.
Assay [4] concerns the target NT-3 growth factor receptor (Homo sapiens) (UniProt Q16288). Particulars: at 0.1 µM.
For assay [5] the target is unchanged. Conditions: at 1 µM.
Assay [6] deals with T1, Tyrosine-protein kinase TXK (Homo sapiens) (UniProt P42681).
T1 sequence (whole entry): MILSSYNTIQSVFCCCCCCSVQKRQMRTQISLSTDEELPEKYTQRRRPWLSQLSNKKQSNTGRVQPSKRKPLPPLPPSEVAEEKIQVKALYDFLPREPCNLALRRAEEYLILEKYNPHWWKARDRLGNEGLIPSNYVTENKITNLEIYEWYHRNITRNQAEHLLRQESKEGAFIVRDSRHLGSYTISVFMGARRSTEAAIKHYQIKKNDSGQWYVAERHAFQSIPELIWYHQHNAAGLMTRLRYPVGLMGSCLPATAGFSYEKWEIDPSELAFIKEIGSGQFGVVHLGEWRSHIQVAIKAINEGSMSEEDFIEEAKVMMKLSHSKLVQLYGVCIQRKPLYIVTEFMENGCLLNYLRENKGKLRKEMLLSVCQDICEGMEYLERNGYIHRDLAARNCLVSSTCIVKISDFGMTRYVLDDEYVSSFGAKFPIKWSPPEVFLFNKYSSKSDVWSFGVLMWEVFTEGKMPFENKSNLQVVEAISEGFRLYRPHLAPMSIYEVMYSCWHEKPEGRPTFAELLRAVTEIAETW
Conditions: at 0.1 µM.

The target of assay [7] is T1, Tyrosine-protein kinase TXK (Homo sapiens). Conditions: at 1 µM.
Assay [8] has as its target Non-receptor tyrosine-protein kinase TYK2 (Homo sapiens) (UniProt P29597). Particulars: at 0.1 µM.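 Further: each value is a mean of the inhibition readings.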
In assay [9] the target is T2, Dual specificity protein kinase TTK (Homo sapiens) (UniProt P33981).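 Further: reported figures are mean TTK inhibition at 1 µM.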
T2 sequence (whole entry): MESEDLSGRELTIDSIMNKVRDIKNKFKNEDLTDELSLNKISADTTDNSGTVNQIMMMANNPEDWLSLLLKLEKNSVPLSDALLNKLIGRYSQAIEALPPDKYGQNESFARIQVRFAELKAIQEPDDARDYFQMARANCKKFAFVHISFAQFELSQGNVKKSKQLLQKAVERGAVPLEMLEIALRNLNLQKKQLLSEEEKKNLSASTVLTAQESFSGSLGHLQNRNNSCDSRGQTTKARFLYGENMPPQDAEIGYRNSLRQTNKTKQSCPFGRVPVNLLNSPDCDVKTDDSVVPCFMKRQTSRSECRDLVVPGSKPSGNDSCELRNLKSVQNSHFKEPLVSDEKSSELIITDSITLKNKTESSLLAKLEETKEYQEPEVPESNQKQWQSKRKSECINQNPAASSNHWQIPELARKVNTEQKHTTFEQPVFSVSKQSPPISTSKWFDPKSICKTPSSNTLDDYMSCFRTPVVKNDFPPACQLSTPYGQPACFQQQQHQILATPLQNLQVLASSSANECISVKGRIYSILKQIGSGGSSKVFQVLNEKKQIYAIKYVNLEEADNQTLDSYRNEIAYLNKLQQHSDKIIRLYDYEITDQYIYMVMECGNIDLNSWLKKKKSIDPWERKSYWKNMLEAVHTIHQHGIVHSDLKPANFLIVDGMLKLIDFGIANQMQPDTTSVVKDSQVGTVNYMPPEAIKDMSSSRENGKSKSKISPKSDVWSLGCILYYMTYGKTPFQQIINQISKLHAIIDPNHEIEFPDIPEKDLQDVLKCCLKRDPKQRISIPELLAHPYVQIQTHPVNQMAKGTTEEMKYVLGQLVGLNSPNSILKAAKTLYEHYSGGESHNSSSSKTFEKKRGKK
Conditions: at 1 µM.

Assay [10] has as its target T3, Aurora kinase A (Homo sapiens) (UniProt O14965).
T3 sequence (whole entry): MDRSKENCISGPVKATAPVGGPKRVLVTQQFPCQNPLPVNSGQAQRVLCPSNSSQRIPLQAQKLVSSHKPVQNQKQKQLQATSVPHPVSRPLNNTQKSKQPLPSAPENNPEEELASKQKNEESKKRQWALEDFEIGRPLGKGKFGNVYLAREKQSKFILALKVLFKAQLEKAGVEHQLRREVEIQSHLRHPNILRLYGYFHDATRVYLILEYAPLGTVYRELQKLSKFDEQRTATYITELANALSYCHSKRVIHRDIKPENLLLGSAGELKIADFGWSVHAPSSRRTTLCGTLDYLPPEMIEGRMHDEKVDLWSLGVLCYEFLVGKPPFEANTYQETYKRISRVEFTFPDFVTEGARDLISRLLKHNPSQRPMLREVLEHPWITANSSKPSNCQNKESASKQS
Conditions: at 0.1 µM.

The target in assay [11] is T3, Aurora kinase A (Homo sapiens). Conditions: at 1 µM.
Assay [12] deals with Aurora kinase B (Homo sapiens) (UniProt Q96GD4). Particulars: at 0.1 µM.
The target is the same in assay [13]. Particulars: at 1 µM.
The target in assay [14] is T4, Aurora kinase C (Homo sapiens) (UniProt Q9UQB9).
T4 sequence (whole entry): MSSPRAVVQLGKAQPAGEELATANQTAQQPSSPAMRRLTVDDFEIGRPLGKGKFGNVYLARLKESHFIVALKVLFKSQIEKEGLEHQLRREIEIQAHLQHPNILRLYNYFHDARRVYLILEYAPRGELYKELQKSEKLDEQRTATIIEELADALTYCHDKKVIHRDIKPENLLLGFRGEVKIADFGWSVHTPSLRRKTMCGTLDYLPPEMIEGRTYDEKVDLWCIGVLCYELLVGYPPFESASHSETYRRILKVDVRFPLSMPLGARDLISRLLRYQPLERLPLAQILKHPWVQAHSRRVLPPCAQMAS
Conditions: at 0.1 µM.

Assay [15] addresses T4, Aurora kinase C (Homo sapiens). Conditions: at 1 µM.
In assay [16] the target is Serine/threonine-protein kinase 10 (Homo sapiens) (UniProt O94804). Conditions: at 0.1 µM.
For assay [17] the target is unchanged. Particulars: at 1 µM.
Assay [18] deals with T5, Mitogen-activated protein kinase kinase kinase kinase 2 (Homo sapiens) (UniProt Q12851).
T5 sequence (whole entry): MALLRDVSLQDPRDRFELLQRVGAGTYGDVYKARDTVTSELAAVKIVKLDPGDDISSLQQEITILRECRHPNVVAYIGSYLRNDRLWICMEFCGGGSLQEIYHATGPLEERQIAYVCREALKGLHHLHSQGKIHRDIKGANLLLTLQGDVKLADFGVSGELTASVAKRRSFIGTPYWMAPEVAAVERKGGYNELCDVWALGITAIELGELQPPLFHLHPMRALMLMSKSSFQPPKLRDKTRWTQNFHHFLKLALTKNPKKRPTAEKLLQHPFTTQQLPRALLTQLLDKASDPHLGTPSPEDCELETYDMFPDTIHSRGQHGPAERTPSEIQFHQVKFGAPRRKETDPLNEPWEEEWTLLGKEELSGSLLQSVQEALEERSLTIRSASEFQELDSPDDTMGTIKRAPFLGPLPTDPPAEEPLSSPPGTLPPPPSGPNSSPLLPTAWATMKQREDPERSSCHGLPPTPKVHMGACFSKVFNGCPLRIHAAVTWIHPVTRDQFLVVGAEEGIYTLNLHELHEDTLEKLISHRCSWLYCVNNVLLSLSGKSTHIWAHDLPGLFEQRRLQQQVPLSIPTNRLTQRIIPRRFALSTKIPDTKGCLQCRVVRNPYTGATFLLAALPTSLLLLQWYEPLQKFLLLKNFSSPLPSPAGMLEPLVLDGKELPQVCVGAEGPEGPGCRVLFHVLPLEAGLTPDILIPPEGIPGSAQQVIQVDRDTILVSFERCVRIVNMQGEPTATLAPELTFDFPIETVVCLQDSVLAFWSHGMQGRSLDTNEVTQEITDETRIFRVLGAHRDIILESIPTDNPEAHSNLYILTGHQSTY
Conditions: at 0.1 µM.

In assay [19] the target is T5, Mitogen-activated protein kinase kinase kinase kinase 2 (Homo sapiens). Conditions: at 1 µM.
Assay [20] addresses Mitogen-activated protein kinase kinase kinase kinase 4 (Homo sapiens) (UniProt O95819). Particulars: at 0.1 µM.

Sequence of Mitogen-activated protein kinase kinase kinase kinase 4 (Homo sapiens) (O95819 2-1239 limits assumed): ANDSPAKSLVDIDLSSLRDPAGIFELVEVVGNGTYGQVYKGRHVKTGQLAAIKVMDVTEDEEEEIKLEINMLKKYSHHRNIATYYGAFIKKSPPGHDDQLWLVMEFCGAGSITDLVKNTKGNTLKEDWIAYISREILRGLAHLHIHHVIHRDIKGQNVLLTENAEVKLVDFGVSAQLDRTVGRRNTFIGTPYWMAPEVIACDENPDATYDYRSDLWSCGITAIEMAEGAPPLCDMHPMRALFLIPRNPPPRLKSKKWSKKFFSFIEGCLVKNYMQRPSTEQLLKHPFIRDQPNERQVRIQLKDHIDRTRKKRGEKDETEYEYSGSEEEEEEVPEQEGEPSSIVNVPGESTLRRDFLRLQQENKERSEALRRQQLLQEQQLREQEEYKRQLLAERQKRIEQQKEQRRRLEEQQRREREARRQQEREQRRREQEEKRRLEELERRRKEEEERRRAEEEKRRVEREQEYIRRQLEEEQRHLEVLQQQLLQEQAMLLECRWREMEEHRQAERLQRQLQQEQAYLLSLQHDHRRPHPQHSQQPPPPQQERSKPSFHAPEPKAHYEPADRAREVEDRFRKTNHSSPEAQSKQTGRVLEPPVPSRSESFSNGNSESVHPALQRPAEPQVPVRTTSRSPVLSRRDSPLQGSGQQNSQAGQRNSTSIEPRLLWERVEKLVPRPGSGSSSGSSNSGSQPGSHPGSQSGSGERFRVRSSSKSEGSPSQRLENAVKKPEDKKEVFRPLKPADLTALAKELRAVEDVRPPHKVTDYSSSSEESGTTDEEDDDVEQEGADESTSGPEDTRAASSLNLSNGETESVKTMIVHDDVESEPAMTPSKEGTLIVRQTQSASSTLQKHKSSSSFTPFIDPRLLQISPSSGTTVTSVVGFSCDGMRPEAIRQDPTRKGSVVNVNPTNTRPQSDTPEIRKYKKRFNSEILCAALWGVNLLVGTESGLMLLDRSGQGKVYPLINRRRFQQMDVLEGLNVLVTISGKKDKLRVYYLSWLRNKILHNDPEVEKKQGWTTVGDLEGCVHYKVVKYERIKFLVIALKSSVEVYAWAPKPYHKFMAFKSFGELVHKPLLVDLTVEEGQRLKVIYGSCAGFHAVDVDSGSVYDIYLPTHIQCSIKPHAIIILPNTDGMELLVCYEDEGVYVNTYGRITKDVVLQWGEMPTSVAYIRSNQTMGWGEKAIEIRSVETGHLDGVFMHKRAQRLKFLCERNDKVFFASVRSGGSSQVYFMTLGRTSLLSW
Sequence of NT-3 growth factor receptor (Homo sapiens) (Q16288 32-839 limits assumed): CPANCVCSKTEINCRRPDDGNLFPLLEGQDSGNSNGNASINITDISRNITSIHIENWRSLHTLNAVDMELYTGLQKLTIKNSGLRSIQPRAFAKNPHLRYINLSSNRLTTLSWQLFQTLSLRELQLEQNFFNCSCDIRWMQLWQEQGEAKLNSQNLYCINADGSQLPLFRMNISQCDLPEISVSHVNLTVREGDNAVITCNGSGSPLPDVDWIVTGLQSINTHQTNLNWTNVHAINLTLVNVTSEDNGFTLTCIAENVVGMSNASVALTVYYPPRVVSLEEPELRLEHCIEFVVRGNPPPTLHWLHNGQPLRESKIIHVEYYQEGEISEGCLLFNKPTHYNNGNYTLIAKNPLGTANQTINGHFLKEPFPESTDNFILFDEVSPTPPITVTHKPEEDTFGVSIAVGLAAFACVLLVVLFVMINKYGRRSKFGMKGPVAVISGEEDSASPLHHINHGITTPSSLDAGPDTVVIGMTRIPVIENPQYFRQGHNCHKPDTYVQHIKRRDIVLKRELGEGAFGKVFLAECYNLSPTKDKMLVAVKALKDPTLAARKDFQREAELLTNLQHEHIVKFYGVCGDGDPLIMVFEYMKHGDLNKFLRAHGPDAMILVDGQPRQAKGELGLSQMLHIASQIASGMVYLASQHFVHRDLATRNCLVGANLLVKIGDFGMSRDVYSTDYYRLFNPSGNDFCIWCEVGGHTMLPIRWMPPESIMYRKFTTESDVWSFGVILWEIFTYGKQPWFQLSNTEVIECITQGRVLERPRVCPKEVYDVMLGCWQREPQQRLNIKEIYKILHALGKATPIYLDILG
Sequence of BDNF/NT-3 growth factors receptor (Homo sapiens) (Q16620 32-822 limits assumed): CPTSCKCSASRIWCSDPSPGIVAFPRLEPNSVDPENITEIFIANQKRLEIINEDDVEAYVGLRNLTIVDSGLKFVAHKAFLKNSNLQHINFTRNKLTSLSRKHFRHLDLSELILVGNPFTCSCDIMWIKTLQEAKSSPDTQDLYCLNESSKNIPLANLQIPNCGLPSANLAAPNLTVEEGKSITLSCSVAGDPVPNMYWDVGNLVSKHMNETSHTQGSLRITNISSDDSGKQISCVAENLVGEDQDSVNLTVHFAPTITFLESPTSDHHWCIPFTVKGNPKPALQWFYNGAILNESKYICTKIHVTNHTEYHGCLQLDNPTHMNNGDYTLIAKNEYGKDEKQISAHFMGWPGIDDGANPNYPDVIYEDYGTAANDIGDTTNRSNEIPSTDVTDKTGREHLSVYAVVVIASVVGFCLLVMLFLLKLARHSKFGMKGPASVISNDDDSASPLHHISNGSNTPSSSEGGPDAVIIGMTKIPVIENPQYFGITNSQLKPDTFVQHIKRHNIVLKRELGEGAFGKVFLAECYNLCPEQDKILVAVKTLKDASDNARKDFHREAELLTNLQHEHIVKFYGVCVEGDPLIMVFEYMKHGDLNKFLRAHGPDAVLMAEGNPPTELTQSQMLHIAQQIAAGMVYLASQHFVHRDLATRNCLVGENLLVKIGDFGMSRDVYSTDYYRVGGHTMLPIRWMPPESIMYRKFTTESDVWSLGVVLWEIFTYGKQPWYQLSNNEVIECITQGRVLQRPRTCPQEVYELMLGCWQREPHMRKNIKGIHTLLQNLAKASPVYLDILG
Sequence of Non-receptor tyrosine-protein kinase TYK2 (Homo sapiens) (P29597 whole entry): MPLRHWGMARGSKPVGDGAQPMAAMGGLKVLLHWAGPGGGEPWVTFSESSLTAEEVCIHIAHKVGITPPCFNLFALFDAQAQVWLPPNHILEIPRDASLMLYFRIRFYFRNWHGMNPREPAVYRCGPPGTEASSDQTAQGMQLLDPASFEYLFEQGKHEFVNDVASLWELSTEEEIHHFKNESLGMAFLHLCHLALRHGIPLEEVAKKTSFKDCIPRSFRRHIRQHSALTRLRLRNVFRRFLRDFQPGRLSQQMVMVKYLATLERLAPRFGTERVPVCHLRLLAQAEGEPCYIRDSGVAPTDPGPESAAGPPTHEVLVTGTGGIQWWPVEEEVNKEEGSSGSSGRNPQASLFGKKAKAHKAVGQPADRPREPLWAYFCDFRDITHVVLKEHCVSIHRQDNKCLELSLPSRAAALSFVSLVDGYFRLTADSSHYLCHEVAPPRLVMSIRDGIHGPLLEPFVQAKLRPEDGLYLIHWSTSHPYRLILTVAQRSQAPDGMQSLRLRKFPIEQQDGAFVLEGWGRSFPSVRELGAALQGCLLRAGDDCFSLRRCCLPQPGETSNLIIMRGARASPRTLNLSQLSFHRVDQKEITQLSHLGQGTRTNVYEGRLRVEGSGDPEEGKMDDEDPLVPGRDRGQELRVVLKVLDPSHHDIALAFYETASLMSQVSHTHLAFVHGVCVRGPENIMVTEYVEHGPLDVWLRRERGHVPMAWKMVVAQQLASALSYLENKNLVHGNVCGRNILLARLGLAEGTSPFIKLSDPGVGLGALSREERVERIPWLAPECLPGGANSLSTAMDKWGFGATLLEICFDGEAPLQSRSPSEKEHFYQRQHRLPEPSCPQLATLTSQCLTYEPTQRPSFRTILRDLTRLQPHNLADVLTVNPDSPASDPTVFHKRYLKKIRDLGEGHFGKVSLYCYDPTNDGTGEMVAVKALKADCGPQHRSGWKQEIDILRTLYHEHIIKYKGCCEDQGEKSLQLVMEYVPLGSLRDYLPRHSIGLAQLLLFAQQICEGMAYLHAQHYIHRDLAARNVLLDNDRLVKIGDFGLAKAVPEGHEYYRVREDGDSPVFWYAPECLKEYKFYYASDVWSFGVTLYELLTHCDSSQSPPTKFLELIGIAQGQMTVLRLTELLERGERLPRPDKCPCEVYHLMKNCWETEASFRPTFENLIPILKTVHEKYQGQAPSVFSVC
Sequence of Aurora kinase B (Homo sapiens) (Q96GD4 whole entry): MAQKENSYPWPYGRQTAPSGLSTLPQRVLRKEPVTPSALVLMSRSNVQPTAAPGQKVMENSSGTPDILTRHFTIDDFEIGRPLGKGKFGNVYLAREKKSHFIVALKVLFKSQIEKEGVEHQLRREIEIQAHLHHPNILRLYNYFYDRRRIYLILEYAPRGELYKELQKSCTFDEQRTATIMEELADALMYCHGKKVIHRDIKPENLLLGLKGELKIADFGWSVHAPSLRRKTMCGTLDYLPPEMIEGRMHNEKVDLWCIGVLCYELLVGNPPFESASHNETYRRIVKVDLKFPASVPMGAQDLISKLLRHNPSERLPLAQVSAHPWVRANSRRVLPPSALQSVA

Regarding `Fc1ccc(-c2nc3n(c2-c2ccncc2)CCS3)cc1`, the inhibition (usually the drop in the measured response relative to a control, in per cent) was 1.45% in assay [1]; 2.62% in assay [2]; 0.16% in assay [3]; 2.96% in assay [4]; 3.11% in assay [5]; -0.13% in [6]. In addition, the inhibition in [7] was -0.14%; in assay [8], -8.34%; in assay [9], 9.6%; in [10], -1.28%; in assay [11], 1.43%; in [12], -0.42%. Further, the inhibition is 2.92% in assay [13]; -1.97% in assay [14]; 13.6% in assay [15]; 1.88% in [16]; 6.87% in assay [17]; 1.36% in assay [18]. Besides, the inhibition stood at 6.73% in assay [19] and 5.82% in assay [20].

Consider `COc1cc2ncn(-c3cc(OCc4cccs4)c(C(N)=O)s3)c2cc1OC`, for which the inhibition in assay [1] worked out at 8.7%; in assay [2] it was 3.23%; in [3] it was 16.9%; in [4], 6.48%; in assay [5], 27.2%; in assay [6], 0.76%. Further, the inhibition is 5.11% in assay [7]; -2.34% in assay [8]; 7.37% in assay [9]; -6.64% in assay [10]; 13.4% in assay [11]; 2.98% in [12]. Further, the inhibition was 20% in assay [13]; -0.54% in [14]; 10.1% in [15]; 75.9% in assay [16]; 93.5% in assay [17]; 10.8% in assay [18]. In addition, the figures for the inhibition in assay [19] and in assay [20] were 36% and 18.7%, respectively.

With `CCS(=O)(=O)c1ccc(OC)c(Nc2ncc(-c3ccccc3Cl)o2)c1`, the inhibition in [1] was found to be 5.58%; in [2] it was 1.97%; in assay [3], 8.35%; in assay [4] it was 3.33%; in assay [5], 12.5%; in assay [6] it was 1.52%. Also, the inhibition in assay [7] is 10.3%; in assay [8], -3.24%; in assay [9] it was 9.34%; in assay [10], 1.49%; in assay [11] it was 10.9%; in assay [12] it was -1.57%. In addition, the inhibition is 5.12% in assay [13]; 1.38% in [14]; -2.79% in [15]; 2.59% in [16]; 6.5% in assay [17]; 0.68% in [18]. The inhibition in assay [19] was determined as 5.1%; in assay [20] it was 4.85%.

For `NS(=O)(=O)c1ccc(Nc2cc(-c3ccc(O)c(F)c3)n[nH]2)cc1`, the inhibition in [1] is 36.2%; in assay [2], 6.06%; in assay [3], 36.7%; in assay [4], 10.5%; in assay [5], 47.7%; in assay [6], -1.15%. In addition, the inhibition in [7] was -0.33%; in assay [8], 0.21%; in [9], 10%; in assay [10], -2.14%; in assay [11], 37.3%; in assay [12], 0.09%. The inhibition in [13] is 19.4%; in assay [14] it was -0.76%; in [15], 22.4%; in assay [16] it was -0.42%; in [17], 16.4%; in [18], 0.41%. Besides, the inhibition is 6.09% in [19] and 18.7% in assay [20].
